Results taken from PubChem BioAssay AID1159580 (chemical genetic matrix, 2015).
The campaign covered roughly 5,500 compounds. About 2,000 (36%) were called active. Inconclusive results (about 18%) are left out. Cut-off read from the data, not from the text of the source: active = normalized growth mostly below about 0.91 (no sharp cut-off); inconclusive = no clear call, values can overlap the other calls; inactive = mostly above about 0.92. The list shows a part of the results.

Assay: chemical genetic growth profiling, strain panel (AID 1159580);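 note: tested at 20 µM; growth read once vehicle control cultures reached saturation at 30 °C; 1 = growth at the plate median or of vehicle wells; lower values mean less growth of the strain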
Conditions: growth OD
[1] = S. cerevisiae deletion strains, locus YAL013W, strain DEP1, hits give low values
[2] = S. cerevisiae deletion strains, locus YDR150W, strain NUM1, hits give low values
[3] = S. cerevisiae deletion strains, locus YJR075W, strain HOC1, hits give low values
[4] = S. cerevisiae deletion strains, locus YMR263W, strain SAP30, hits give low values
[5] = S. cerevisiae deletion strains, locus YNL153C, strain GIM3, hits give low values
[6] = S. cerevisiae deletion strains, locus YPL241C, strain CIN2, hits give low values

Measured: normalized growth

CC1Cc2cc3c(cc2C(c2ccc(N)cc2)=NN1)OCO3 (centres undefined)
inactive: [1] 0.958 | S. cerevisiae deletion strains, locus YAL040C, strain CLN3, hits give low values 0.946 | S. cerevisiae deletion strains, locus YCL061C, strain MRC1 (second series), hits give low values 0.991 | [2] 0.995 | S. cerevisiae deletion strains, locus YDR363W, strain ESC2, hits give low values 0.989 | S. cerevisiae deletion strains, locus YER002W, strain NOP16, hits give low values 0.991 | [3] 0.97 | [4] 0.982 | [5] 0.979 | S. cerevisiae deletion strains, locus YNL175C, strain NOP13, hits give low values 0.996 | S. cerevisiae deletion strains, locus YNL197C, strain WHI3, hits give low values 0.999 | S. cerevisiae deletion strains, locus YNL224C, strain SQS1, hits give low values 0.996 | [6] 0.986

CCCSP(=O)(OCC)SCCC
inactive: [1] 1.01 | S. cerevisiae deletion strains, locus YBR021W, strain FUR4, hits give low values 1 | S. cerevisiae deletion strains, locus YBR229C, strain ROT2, hits give low values 1.02 | S. cerevisiae deletion strains, locus YCL029C, strain bik1, hits give low values 0.988 | S. cerevisiae deletion strains, locus YDL035C, strain GPR1, hits give low values 1.02 | S. cerevisiae deletion strains, locus YDL074C, strain BRE1, hits give low values 1.07 | S. cerevisiae deletion strains, locus YDL101C, strain DUN1, hits give low values 1.02 | S. cerevisiae deletion strains, locus YDL134C, strain PPH21, hits give low values 1.02 | S. cerevisiae deletion strains, locus YDL185W, strain tfp1, hits give low values 0.984 | S. cerevisiae deletion strains, locus YDL192W, strain arf1, hits give low values 0.988 | S. cerevisiae deletion strains, locus YDR101C, strain arx1, hits give low values 0.99 | [2] 1.02 | S. cerevisiae deletion strains, locus YDR162C, strain NBP2, hits give low values 1.02 | S. cerevisiae deletion strains, locus YDR318W, strain mcm21, hits give low values 0.995 | S. cerevisiae deletion strains, locus YDR388W, hits give low values 0.995 | S. cerevisiae deletion strains, locus YDR502C, strain sam2, hits give low values 0.996 | S. cerevisiae deletion strains, locus YEL061C, strain CIN8, hits give low values 1.02 | S. cerevisiae deletion strains, locus YER110C, hits give low values 0.983 | S. cerevisiae deletion strains, locus YER155C, strain BEM2, hits give low values 1.03 | S. cerevisiae deletion strains, locus YER167W, strain BCK2, hits give low values 0.994 | S. cerevisiae deletion strains, locus YGL078C, strain dbp3, hits give low values 0.964 | S. cerevisiae deletion strains, locus YGL086W, strain mad1, hits give low values 0.994 | S. cerevisiae deletion strains, locus YGL248W, strain PDE1, hits give low values 1.03 | S. cerevisiae deletion strains, locus YGR078C, strain PAC10, hits give low values 1.02 | S. cerevisiae deletion strains, locus YGR135W, strain pre9, hits give low values 0.98 | S. cerevisiae deletion strains, locus YGR229C, strain SMI1, hits give low values 1.03 | S. cerevisiae deletion strains, locus YGR252W, strain gcn5, hits give low values 0.927 | S. cerevisiae deletion strains, locus YHR030C, strain SLT2, hits give low values 1.02 | S. cerevisiae deletion strains, locus YHR079C, strain IRE1 (second series), hits give low values 0.982 | S. cerevisiae deletion strains, locus YHR094C, strain hxt1, hits give low values 0.978 | S. cerevisiae deletion strains, locus YHR129C, strain ARP1, hits give low values 1.02 | S. cerevisiae deletion strains, locus YHR200W, strain rpn10, hits give low values 0.982 | S. cerevisiae deletion strains, locus YIL066C, strain RNR3, hits give low values 1.03 | S. cerevisiae deletion strains, locus YIL073C, strain SPO22, hits give low values 0.996 | S. cerevisiae deletion strains, locus YIL125W, strain kgd1, hits give low values 0.987 | S. cerevisiae deletion strains, locus YIR030C, strain dcg1, hits give low values 0.976 | S. cerevisiae deletion strains, locus YJL095W, strain BCK1, hits give low values 1.04 | S. cerevisiae deletion strains, locus YJL134W, strain LCB3, hits give low values 1.01 | S. cerevisiae deletion strains, locus YJL168C, strain set2, hits give low values 0.981 | S. cerevisiae deletion strains, locus YJL187C, strain SWE1 (second series), hits give low values 1.01 | S. cerevisiae deletion strains, locus YJR043C, strain POL32, hits give low values 1.02 | [3] 1.03 | S. cerevisiae deletion strains, locus YKL009W, strain mrt4, hits give low values 1.01 | S. cerevisiae deletion strains, locus YKL068W, hits give low values 0.996 | S. cerevisiae deletion strains, locus YKL085W, strain MDH1 (second series), hits give low values 0.99 | S. cerevisiae deletion strains, locus YKL085W, strain MDH1, hits give low values 0.99 | S. cerevisiae deletion strains, locus YKL190W, strain CNB1, hits give low values 1 | S. cerevisiae deletion strains, locus YKR001C, strain vps1, hits give low values 0.982 | S. cerevisiae deletion strains, locus YLR039C, strain RIC1, hits give low values 1.02 | S. cerevisiae deletion strains, locus YLR058C, strain SHM2, hits give low values 1.01 | S. cerevisiae deletion strains, locus YLR102C, strain apc9, hits give low values 0.977 | S. cerevisiae deletion strains, locus YLR262C, strain YPT6, hits give low values 1.02 | S. cerevisiae deletion strains, locus YLR268W, strain sec22, hits give low values 0.994 | S. cerevisiae deletion strains, locus YLR330W, strain CHS5, hits give low values 1.02 | S. cerevisiae deletion strains, locus YLR342W, strain FKS1 (second series), hits give low values 0.995 | S. cerevisiae deletion strains, locus YLR371W, strain rom2, hits give low values 0.981 | S. cerevisiae deletion strains, locus YLR418C, strain cdc73, hits give low values 0.999 | S. cerevisiae deletion strains, locus YML016C, strain PPZ1, hits give low values 1.02 | S. cerevisiae deletion strains, locus YML032C, strain rad52, hits give low values 0.983 | S. cerevisiae deletion strains, locus YML124C, strain tub3, hits give low values 0.989 | S. cerevisiae deletion strains, locus YMR078C, strain ctf18, hits give low values 0.983 | S. cerevisiae deletion strains, locus YMR223W, strain ubp8, hits give low values 0.974 | [4] 1.03 | S. cerevisiae deletion strains, locus YMR307W, strain GAS1, hits give low values 1.01 | S. cerevisiae deletion strains, locus YNL067W, strain RPL9B, hits give low values 1.02 | S. cerevisiae deletion strains, locus YNL128W, strain TEP1, hits give low values 1.03 | [5] 1.02 | S. cerevisiae deletion strains, locus YNL233W, strain BNI4, hits give low values 1.01 | S. cerevisiae deletion strains, locus YNL250W, strain rad50, hits give low values 0.984 | S. cerevisiae deletion strains, locus YNL271C, strain bni1, hits give low values 0.974 | S. cerevisiae deletion strains, locus YNL298W, strain CLA4, hits give low values 0.977 | S. cerevisiae deletion strains, locus YNL307C, strain MCK1, hits give low values 0.979 | S. cerevisiae deletion strains, locus YNL322C, strain KRE1, hits give low values 1.01 | S. cerevisiae deletion strains, locus YNR052C, strain pop2, hits give low values 0.971 | S. cerevisiae deletion strains, locus YOL006C, strain TOP1, hits give low values 1.05 | S. cerevisiae deletion strains, locus YOL012C, strain htz1 0.903 | S. cerevisiae deletion strains, locus YOL147C, strain pex11, hits give low values 0.991 | S. cerevisiae deletion strains, locus YOR061W, strain CKA2, hits give low values 1.01 | S. cerevisiae deletion strains, locus YOR069W, strain VPS5, hits give low values 1.01 | S. cerevisiae deletion strains, locus YOR136W, strain idh2, hits give low values 0.998 | S. cerevisiae deletion strains, locus YOR144C, strain elg1, hits give low values 0.999 | S. cerevisiae deletion strains, locus YOR184W, strain ser1, hits give low values 0.975 | S. cerevisiae deletion strains, locus YOR316C, strain cot1, hits give low values 0.99 | S. cerevisiae deletion strains, locus YPL055C, strain LGE1, hits give low values 1.03 | [6] 1.01 | S. cerevisiae deletion strains, locus YPR119W, strain clb2, hits give low values 0.985 | S. cerevisiae deletion strains, locus YPR141C, strain kar3, hits give low values 0.987 | S. cerevisiae deletion strains, locus YPR163C, strain tif3, hits give low values 0.986 | S. cerevisiae deletion strains, locus YPR167C, strain met16, hits give low values 0.985 | S. cerevisiae deletion strains, strain wtn01, hits give low values 0.987 | S. cerevisiae strains, strain wild type, hits give low values 1.02
